Source: PubChem (National Center for Advancing Translational Sciences (NCATS))
FLuc counter – qHTS profiling assay for firefly luciferase inhibitor/activator using purifed enzyme and Km concentrations of substrates (counterscreen for miR-21 project); actives 6.9% (n = 360,000); Potency, µM (titrated, usually from 57.5 µM), for the others: at the top dose activity change, negative = inhibition, most hits filed as inhibitors; Luciferin 4-monooxygenase (Photinus pyralis), P08659; purified FLuc, Km substrates, luminescence inhibition;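 note: plate controls were vehicle for no effect and reference inhibitor for full effect; nearly all actives have a fitted effect of over 55% in size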
Target sequence (P08659 whole entry, looked up): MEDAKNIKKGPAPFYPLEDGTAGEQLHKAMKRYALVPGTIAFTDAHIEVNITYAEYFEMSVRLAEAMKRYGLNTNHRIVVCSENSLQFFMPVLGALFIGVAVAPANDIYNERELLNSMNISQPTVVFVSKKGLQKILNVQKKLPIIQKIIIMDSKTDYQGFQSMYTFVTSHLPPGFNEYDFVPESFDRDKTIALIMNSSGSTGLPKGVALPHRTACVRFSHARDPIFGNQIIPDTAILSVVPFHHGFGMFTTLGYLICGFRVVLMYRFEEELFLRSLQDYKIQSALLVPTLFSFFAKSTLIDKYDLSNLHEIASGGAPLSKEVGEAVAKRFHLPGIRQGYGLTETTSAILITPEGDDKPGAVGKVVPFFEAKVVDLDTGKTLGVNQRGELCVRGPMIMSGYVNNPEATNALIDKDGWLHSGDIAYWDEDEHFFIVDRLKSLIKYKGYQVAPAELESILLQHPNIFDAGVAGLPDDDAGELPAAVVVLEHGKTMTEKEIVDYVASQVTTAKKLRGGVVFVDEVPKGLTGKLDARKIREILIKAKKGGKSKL
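Purified P. pyralis luciferase, 10 nM final, with Km-level 10 uM D-luciferin and 10 uM ATP in 50 mM Tris acetate pH 7.5, 10 mM Mg acetate, 0.01% Tween-20, 0.05% BSA; 6-point qHTS titration about 60 µM downward; luminescence read.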
Rab9 prom act – qHTS Assay for Rab9 Promoter Activators. Huh7 Rab9 promoter-luciferase reporter, luminescence, 24 h. Potency, µM (highest dose often 9.22 µM), without a hit: at the top dose activation, negative = inhibition, actives largely listed as activators. actives 2.8% (n = 320,000). AID 485297, 2010; note: % of control where 0% means no effect; nearly all actives have a fitted effect of over 60% in size
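Quantitative HTS format; Huh7 Rab9-luciferase reporter cells (1500/well) receive compound 2 h post-plating, incubate 24 h at 37 °C, then get luciferase reagent for 10 min before luminescence reading.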
SMN2 splice up – qHTS Assay for Enhancers of SMN2 Splice Variant Expression. HEK293 SMN2-luciferase splicing reporter, luminescence, 30-36 h. actives 2.8% (n = 210,000). Potency, µM (series often up to 46.1 µM), without a hit: at the top dose activity change, positive = activation, usual class: activators. AID 1458, 2008; note: % of control where 0% means no effect; nearly all actives have a fitted effect of over 55% in size
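HEK293 cells carry an SMN2 minigene-luciferase reporter in which exon 7 inclusion puts luciferase in frame. Cells were seeded at 2000 cells/well, attached for 10-12 hours, then exposed to compounds for 30-36 hours at 37C before ONE-Glo luminescence.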
ELG1 repair inh – qHTS screen for small molecules that inhibit ELG1-dependent DNA repair in human embryonic kidney (HEK293T) cells expressing luciferase-tagged ELG1; HEK293T ELG1-luciferase reporter, luminescence, 16 h; DNA damage induced by 5-fluorouridine; Potency, µM (titrated, usually from 46.1 µM), for the others: at the highest dose activity change, negative = inhibition, hits mostly inhibitors; actives 2.3% (n = 330,000); AID 504467, 2011; note: % is set by controls: 0 for no effect and ±100 for the full control effect; nearly all actives have a fitted effect of over 55% in size
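Luminescence from the luciferase reporter, measured 30 min after ONE-Glo reagent at room temperature, was the read-out. Beforehand, 2,000 cells per well were exposed for 16 hr at 37 °C to 5-fluorouridine together with compound or vehicle.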
NPC1 promoter act – qHTS Assay for NPC1 Promoter Activators. Huh7 NPC1 promoter luciferase reporter, 24 h. Potency, µM (highest dose often 9.22 µM), without a hit: at the highest dose activation, actives largely listed as activators. actives 2.4% (n = 320,000); note: % of control where 0% means no effect; nearly all actives have a fitted effect of over 60% in size
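Compounds in DMSO were transferred onto Huh7 NPC1-luciferase reporter cells pre-incubated 2 h; after 24 h at 37 °C, Amplite reagent was dispensed and luminescence recorded 10 min later.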
ELG1 genotox – qHTS screen for small molecules that induce genotoxicity in human embryonic kidney (HEK293T) cells expressing luciferase-tagged ELG1; HEK293T ELG1-luciferase reporter, luminescence, 16 h; Potency, µM (highest dose often 46 µM), without a hit: at the highest dose activity change, positive = activation, actives largely listed as activators; actives 1.3% (n = 330,000); AID 504466, 2011; note: % of control where 0% means no effect; nearly all actives have a fitted effect of over 60% in size
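HEK293T cells expressing luciferase-tagged ELG1 were treated with compound or DMSO for 16 hr at 37°C. Luciferase activity was then read after 30 min with ONE-Glo at room temperature; rising signal flags genetic stress.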
An asterisk follows results filed as active; ? = inconclusive; . = no result given; [ ] = another dose, or the depositor's remark. Shown are actives, neighbours in structure and some others; about 9.3% of the full set was active somewhere. Calls come from the whole dose curve; as a rule, active = well fitted curve in the direction sought with a large enough effect; inconclusive = small, poorly fitted or top-dose-only effect, or another doubt; inactive = no such curve, though single readings can be large; an effect the other way counts as inactive or inconclusive. Potency is the fitted concentration of half-maximal effect.

SMILES	FLuc counter	Rab9 prom act	SMN2 splice up	ELG1 repair inh	NPC1 promoter act	ELG1 genotox
O=C(Nc1nc2ccccc2[nH]1)C12CC3CC(CC(C3)C1)C2	3.4µM*	2.8µM*	14µM*	?	2µM*	?
COc1cc2ncc(-c3ccccc3)nc2cc1OC	.	.	28µM*	.	.	.
CCn1cnc2c(Nc3cc(F)cc(F)c3)nc(C#N)nc21	1%	-7%	.	?	16%	2%
Cc1ccc(-c2cc(C(=O)N/N=C/c3c[nH]c4ccccc34)[nH]n2)cc1	11µM*	-17%	-6%	-8%	-19%	-1%
COC(=O)c1nnn(-c2ccc(Br)cc2)c1C(=O)OC	-7%	.	-6%	.	.	.
O=C(c1ccccc1)c1cc(-c2ccccc2)on1	0.21µM*	0.63µM*	?	?	0.56µM*	2.1µM*
COc1ccccc1-c1cnnc(N/N=C/c2ccc(-c3cccc(Br)c3)o2)n1	-8%	0%	-5%	8.2µM*	-6%	-4%
Cc1ccc(NC(=O)COC(=O)c2ccc([N+](=O)[O-])o2)cc1S(=O)(=O)N1CCCCCC1	-6%	-2%	-5%	?	-5%	.
CSc1ccc(CCNC(=O)c2ccc3c(Cl)c4c(nc3c2)CCCC4)cc1	-8%	.	0%	.	.	.
COc1cc(/C=C2\NC(=S)NC2=O)ccc1OCc1cccc(C(=O)O)c1	0.38µM*	17%	.	?	19%	21µM*
Cn1c(=O)n(C)c2cc(N3CCOCC3)c(NC(=O)c3ccc(C(C)(C)C)cc3)cc21	3%	.	?	.	.	.
CN(C)c1ccc(CN(C(=O)c2cc3ccccc3oc2=O)C2CCS(=O)(=O)C2)cc1 (configuration not stated)	12µM*	?	.	?	2.8µM*	?
Cc1cc(C)c(C(=O)/C=C/c2cccs2)c(=O)[nH]1	-1%	-3%	-4%	?	-4%	-13%
Cc1ccc(NS(=O)(=O)c2cccc(C(=O)NCCCN3CCCC3=O)c2)cc1	0%	-1%	.	17%	0%	-2%
CC(C)c1ccc(C(CC(=O)O)N2Cc3ccccc3C2=O)cc1 (configuration not stated)	1%	-2%	.	1%	-4%	-1%
Cc1ccc(NC(=O)C2CCCN(c3ncccn3)C2)cc1C (configuration not stated)	17µM*	?	.	?	?	?
Cc1ccc(S(=O)(=O)c2nc(-c3cccs3)oc2SCC(=O)Nc2cc(C)cc(C)c2)cc1	-4%	.	3%	.	.	.
COc1ccc(-c2noc(-c3ccccc3C(=O)NCC3CCCO3)n2)cc1 (configuration not stated)	9.5µM*	-1%	.	?	1%	-9%
O=[N+]([O-])c1cccc(OCc2cn3cccnc3n2)c1	1%	9%	-16%	?	6%	15%
CC1=NN(c2ccc(C(=O)OC(C)C)cc2)C(=O)/C1=C\C=C\c1ccco1	?	11%	-34%	0%	0%	-6%
COc1ccc(OCc2cc(C(=O)N3CCCC(CO)C3)no2)c2ccccc12 (configuration not stated)	8.5µM*	4µM*	.	?	4µM*	?
CCN(c1ccccc1)S(=O)(=O)c1ccc(Cl)c(NC(=O)CN2CCCCCC2)c1	-1%	-2%	.	16µM*	-18%	-15%
COC(=O)c1cc(=O)n(CCc2ccc(OC)c(OC)c2)c(=Nc2ccc(F)c(Cl)c2)s1	-1%	0%	-25%	15µM*	-2%	-18%
COc1ccc(C2CC(=O)c3cc(-c4nc(-c5cccc([N+](=O)[O-])c5)cs4)c(=O)n(-c4ccc(C)c(C)c4)c3C2)cc1 (configuration not stated)	-3%	.	-11%	.	.	.
CCn1c(COC(=O)CNC(=O)c2ccccc2)nc2cc(S(=O)(=O)N(C)C)ccc21	3%	1%	.	2%	-3%	-3%
SMILES	FLuc counter	Rab9 prom act	SMN2 splice up	ELG1 repair inh	NPC1 promoter act	ELG1 genotox
FC(F)Sc1ccc(NC(=S)NC2CCCC2)cc1	13µM*	3.2µM*	?	5%	27%	6%
CCc1ccc(Nc2nnc(SCC(=O)Nc3sccc3C(N)=O)s2)cc1	2.1µM*	18%	?	?	28%	-2%
COCC(=O)N1CCC2(CC1)CCN(c1ncccn1)CC2	.	.	-7%	.	.	.
Cc1nnc(NC(=O)c2ccc(C)c(S(=O)(=O)N3CCOCC3)c2)s1	?	.	5%	.	.	.
O=C(Nc1ccc2c(c1)OCCO2)NC12CC3CC(CC(C3)C1)C2	6µM*	1.3µM*	22µM*	?	2.5µM*	?
CCc1nn2c(-c3ccco3)ccnc2c1-c1ccc(F)cc1	11µM*	.	-4%	.	.	.
C/C(=N\NC(=O)c1ccc2c(c1)OCO2)c1ccc(C(=O)O)s1	?	1%	.	?	0%	2%
O=C(/C=C/c1ccc(Cl)cc1)OCC(=O)c1ccc[nH]1	-1%	-1%	.	?	1%	1%
Cc1cc(C(=O)COC(=O)c2csc3c2CCCC3)c(C)n1C	12µM*	10%	-20%	?	15%	12%
CN1CCN(NC(=S)Nc2ccc(Oc3ccccc3)cc2)CC1	-1%	-26%	-25%	?	-3%	-6%
COC(=O)c1cc(OC)c(OC)cc1NC(=S)N1CCN(c2ccccn2)CC1	-3%	0%	16%	?	1%	-6%
Cc1ccc2c(c1)c1c(c(=O)n(-c3ccccc3C)c(=O)n1CC(=O)N1CCCC1)n2C	-7%	.	.	.	.	.
O=C(Nc1cccc(-c2cn3ccccc3n2)c1)c1cccs1	3.4µM*	13%	.	-23%	21%	?
CCCOc1ccc(C(=O)CCC(=O)OCC(=O)Nc2ccc(OCC)cc2)cc1	-3%	0%	.	1%	-2%	3%
Brc1ccc(-c2nnc(Cc3ccccc3)o2)cc1	11µM*	?	.	?	3.5µM*	21µM*
COc1ccc(-c2nc(C#N)c(NCc3ccco3)o2)cc1	13µM*	?	20µM*	?	?	?
Cc1ccc2nc(-c3ccc(Cl)c(NC(=O)COc4cccc(C)c4C)c3)oc2c1	4.8µM*	.	?	.	.	.
C/C(=N\NC(=O)c1ccc2c(c1)OCO2)c1ccc2c(c1)OCO2	13µM*	3.5µM*	16µM*	?	?	10%
